KCNH2 3.1 block – blocks the human KCNH2 3.1 channel isoform | AID 720553 | activity change, % (tested at about 1.8 µM) | hit rate 0.95% among 340,000 | U2OS KCNH2 3.1, thallium flux FluxOr; stronger effect = lower value;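 active = maximum activity change below -70%; inconclusive = maximum activity change from -70% to -50%; inactive = maximum activity change above -50%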;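 note: thallium influx rate constant from kinetic fluorescence after stimulation buffer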
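Channel expression came from 3.1 mutant virus (1.77 x 10^8 /mL) applied to suspended U2OS cells for 4 h. Flux was tracked with FluxOr dye plus Red40 quencher, and kinetic rate constants normalized to controls.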
GLP1R ag – GLP-1 receptor (human) agonism; P43220; hit rate 0.007% among 380,000; HEK293 GLP-1R CRE-luciferase, luminescence, 4-6 h; cells express a hypersensitive GLP-1R form; Potency, µM (top dose mostly 45.6 µM), usual class: activators
GLP-1R inv ag – GLP-1 receptor (human) inverse agonism. HEK293 GLP-1R CRE-luciferase, luminescence, 24 h; GLP-1R form is constitutively active. P43220. Potency, µM (doses to about 38.3 µM), actives largely listed as inhibitors. AID 624417. hit rate 1.6% among 410,000; note: nearly all actives have a fitted effect of over 55% in size
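Inverse agonism was detected as reduced cAMP-driven luciferase luminescence after 24 h compound treatment. The cells were HEK293 clones expressing constitutively active human GLP-1R with the reporter. Reporter-only and GPR119 cell lines served as counterscreen controls.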
hERG WT inh – inhibitors of human wildtype KCNH2 potassium channel; Q12809; hit rate 0.37% among 340,000; U2OS, BacMam KCNH2, thallium flux FluxOr; stronger effect = lower value; activity change, % at 1.84 µM;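 active = maximum activity change below -70%; inconclusive = maximum activity change between -70% and -50%; inactive = maximum activity change above -50%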
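U2OS cells were transduced with wild-type KCNH2 virus (2.03 x 10^8 / mL) for 4 h at room temperature, then cultured overnight at 37 C. Thallium flux was read with FluxOr dye. Rate constants were normalized to DMSO controls.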
HEK293 tox – cytotoxic in the GLP-1 receptor inverse agonist counter-screen | HEK293 cAMP-luciferase reporter cells, luminescence, 24 h | Potency, µM (top dose mostly 38.3 µM), actives largely listed as inhibitors | hit rate 0.13% among 410,000;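 note: loss of luciferase light is scored as toxicity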
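Seeding density was 200 cells/uL; after overnight-length (12 h) culture, 23 nL compounds went on for 24 h at 37 °C. Readout used a luciferase detection reagent, luminescence taken after 12 min at room temperature.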
GLS inh – blocks human kidney-isoform glutaminase activity; GLS enzymatic activity, qHTS titration; hit rate 0.21% among 410,000; Potency, µM (highest dose often 45.5 µM), actives largely listed as inhibitors; O94925
Target sequence (O94925 whole entry, looked up, canonical isoform): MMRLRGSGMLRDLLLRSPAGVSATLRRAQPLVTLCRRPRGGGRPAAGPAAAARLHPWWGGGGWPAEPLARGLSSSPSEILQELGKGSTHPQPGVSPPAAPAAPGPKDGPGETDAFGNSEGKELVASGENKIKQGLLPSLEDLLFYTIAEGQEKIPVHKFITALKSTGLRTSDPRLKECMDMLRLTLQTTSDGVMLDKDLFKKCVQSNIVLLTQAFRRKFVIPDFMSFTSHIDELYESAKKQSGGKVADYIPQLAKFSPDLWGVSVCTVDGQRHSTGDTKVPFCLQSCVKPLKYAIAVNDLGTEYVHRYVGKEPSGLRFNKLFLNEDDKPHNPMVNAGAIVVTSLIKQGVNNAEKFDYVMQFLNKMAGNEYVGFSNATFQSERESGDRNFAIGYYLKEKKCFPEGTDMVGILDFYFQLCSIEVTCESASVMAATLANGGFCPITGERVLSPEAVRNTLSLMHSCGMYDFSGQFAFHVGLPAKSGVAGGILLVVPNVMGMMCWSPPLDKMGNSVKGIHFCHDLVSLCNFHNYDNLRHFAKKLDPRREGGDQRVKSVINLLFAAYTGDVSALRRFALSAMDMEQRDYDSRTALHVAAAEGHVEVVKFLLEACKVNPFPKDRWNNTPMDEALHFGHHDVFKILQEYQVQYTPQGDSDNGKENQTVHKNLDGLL
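Two-point fluorescence kinetic (t0, 30 min RT) for hKGA; glutamate detected via glutamate oxidase–HRP–Amplex Red. Substrate: 1 mM L-glutamine solution; buffer 45 mM KH2PO4, pH 8.2.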
Each line names hits and unclear results; the compound was inactive in the other large screens. Hits are enriched below; roughly 2.8% of the tested compounds scored in any of these assays. Unless noted, calls come from the whole dose curve; as a rule, active = well fitted curve in the direction sought with a large enough effect; inconclusive = small, poorly fitted or top-dose-only effect, or another doubt; inactive = no such curve, though single readings can be large; an effect the other way counts as inactive or inconclusive.

COc1cc(NC(=O)Nc2cccc(Cl)c2)c(OC)cc1NC(=O)CN1CCCCC1	GLP-1R inv ag 3.2µM, HEK293 tox inconclusive
CC1=NN(C(=O)c2csc(C(C)C)c2)C(O)(C(F)(F)F)C1 (configuration not stated)	GLP-1R inv ag 1.3µM, HEK293 tox inconclusive
CC(C)(C)c1ccc(NC(=O)NC2CCCc3ccccc32)cc1 (configuration not stated)	GLP-1R inv ag 3.16µM
COc1ccc(-c2nn(-c3ccccc3)cc2C(=O)Nc2nccs2)cc1	GLP-1R inv ag inconclusive, HEK293 tox inconclusive
O=c1[nH]nc(Sc2ncnc3sccc23)n1CCc1ccccc1	GLP-1R inv ag 5.6µM, HEK293 tox inconclusive
S=C(Nc1cc(Cl)cc(Cl)c1)NC1CCN(Cc2ccccc2)CC1	KCNH2 3.1 block inconclusive, GLP-1R inv ag 4µM, HEK293 tox inconclusive
Cc1ccc(C)c(N2CCN(C(=O)c3cnn(C(C)(C)C)c3C3CCN(C(=O)OC(C)(C)C)CC3)CC2)c1	none (no result: KCNH2 3.1 block, GLP1R ag, hERG WT inh)
Cc1ccc(NC(=S)NCC2CCN(C(C)c3ccccc3)C2)cc1 (configuration not stated)	GLP-1R inv ag inconclusive
O=c1oc2ccccc2cc1-c1nc2c(s1)CCCC2	KCNH2 3.1 block -86.6, GLP-1R inv ag inconclusive
OC(COC(c1ccc(Cl)cc1)c1ccc(Cl)cc1)CN1CCCC1 (configuration not stated)	KCNH2 3.1 block -112, hERG WT inh -140
CCN1/C(=C/c2ccc3cc(C)cc(C)c3[n+]2CC)Sc2cc(C)ccc21	HEK293 tox inconclusive
COc1ccccc1OCC(O)Cn1c(=N)n(Cc2ccccc2)c2ccccc21 (configuration not stated)	KCNH2 3.1 block -89, GLP-1R inv ag inconclusive, HEK293 tox inconclusive
CN(C)CCCN(Cc1ccccc1)C(=S)Nc1cccc(C(F)(F)F)c1	GLP-1R inv ag inconclusive, HEK293 tox inconclusive
COC(=O)c1cc(S(=O)(=O)NCC2CCN(Cc3ccc(C)cc3)CC2)c[nH]1	KCNH2 3.1 block -76, GLP-1R inv ag inconclusive
C=CCSc1nc2ccccc2c(=O)n1Cc1ccccc1	GLP-1R inv ag inconclusive, GLS inh inconclusive
Cc1ccc(NS(=O)(=O)c2cccc(C(=O)NC3CCN(Cc4ccccc4)CC3)c2)c(C)c1	KCNH2 3.1 block -102, GLP-1R inv ag inconclusive, HEK293 tox 11µM
COc1cc(C(=O)NC2CCN(Cc3ccccc3)CC2)cc(Cl)c1OC	KCNH2 3.1 block -90, GLP-1R inv ag inconclusive
O=c1oc2cc(O)ccc2c2oc3cc(O)ccc3c12	GLS inh 7.94µM
Cc1ccc(S(=O)(=O)NCC(c2ccccc2)N2CCN(c3ccc(F)cc3)CC2)cc1 (configuration not stated)	GLP-1R inv ag inconclusive
Cc1ccc2nc(Cl)c3cc(C(=O)NCCCN(C)Cc4ccccc4)sc3c2c1	none (no result: KCNH2 3.1 block, GLP1R ag, hERG WT inh)
CCN(CC(=O)Nc1ccc(Cl)c(S(=O)(=O)N(C)C)c1)CC(=O)NC(C)C	none
CCN=c1scc(-c2ccccc2)n1/N=C/c1ccccn1	GLP-1R inv ag 3.2µM
Cn1c(/C=C/c2ccc(Cl)cc2)c([N+](=O)[O-])c(=O)n(C)c1=O	GLP-1R inv ag 0.79µM, HEK293 tox inconclusive
c1ccc(Nc2nc(N3CCCCC3)nc(N3CCCCC3)n2)cc1	GLP-1R inv ag 10µM
Cc1oc(-c2ccccc2Cl)nc1CN1CCCC1c1ccc(F)cc1 (configuration not stated)	GLP-1R inv ag inconclusive
COc1ccc(OC)c(-c2nc(C(=O)NC3CCN(Cc4ccccc4)CC3)cc3c2[nH]c2ccccc23)c1	KCNH2 3.1 block -97, GLP-1R inv ag 10µM, hERG WT inh inconclusive
Cc1ccc(NC(=O)c2ncn(CCCNCCCN(C)C)n2)cc1C	GLP-1R inv ag inconclusive
CCCn1c(C(C)Nc2nc(-c3ccc(C)cc3)cs2)nc2cc(Cl)c(Cl)cc21 (configuration not stated)	GLP-1R inv ag inconclusive
O=[N+]([O-])c1ccc(S(=O)Cc2ccccc2)c([N+](=O)[O-])c1 (configuration not stated)	GLP-1R inv ag inconclusive, HEK293 tox inconclusive
Cc1ccc(Cc2c(C)nn(-c3nc(C)c(C(=O)N4CCCCC4C)s3)c2C)cc1 (configuration not stated)	none (no result: KCNH2 3.1 block, GLP1R ag, hERG WT inh)
COc1ccc2c(c1)C(CC(C)=O)N(c1ccc(-c3cccnc3)cc1)C(c1ccsc1)=C2 (configuration not stated)	none (no result: KCNH2 3.1 block, hERG WT inh)
CC1CCCN(CCOc2ccc3ccccc3c2Br)C1 (configuration not stated)	GLP-1R inv ag 10µM, HEK293 tox inconclusive
CN(C)CCNC(=O)c1cccc2nc3cccc(F)c3nc12	GLP-1R inv ag 6.3µM
O=C(CCc1ccccc1)NC(=S)Nc1cccc(C(=O)O)c1	none
Cc1oc(C(C)(C)C)cc1C(=O)N1CCN(C(c2ccccc2)c2ccccc2)CC1	GLP-1R inv ag 7.9µM
Cc1cccc(NC(=S)NC2CCCC2)n1	GLP-1R inv ag 4.5µM, HEK293 tox inconclusive (no result: hERG WT inh)
Cc1cc(C)c(NC(=O)C2CCCN(C(=O)c3cnn(-c4ccccc4)c3-n3cccc3)C2)c(C)c1 (configuration not stated)	GLP-1R inv ag inconclusive (no result: KCNH2 3.1 block, GLP1R ag, hERG WT inh)
O=C(Cn1cc(SCc2c(F)cccc2Cl)c2ccccc21)N1CCCCCC1	GLP-1R inv ag 10µM (no result: KCNH2 3.1 block, GLP1R ag, hERG WT inh)
O=C(NCCN1CCCCC1)c1ccc(Cn2c(SCc3ccc(F)cc3)nc3cccnc32)cc1	none (no result: KCNH2 3.1 block, GLP1R ag, hERG WT inh)
Fc1ccc(Cn2nnc(-c3ccc(Cl)cc3)n2)cc1	none
CCN(CC)c1ccc(/C=N/NC(=O)c2ccoc2C)c(O)c1	GLP-1R inv ag 3.5µM
COc1ccccc1N1CCN(S(=O)(=O)c2ccc3c(c2)NC(=O)C(C)S3)CC1 (configuration not stated)	GLP-1R inv ag 10µM
Cc1ccnc(NC(=O)c2cc([N+](=O)[O-])cc([N+](=O)[O-])c2)c1	KCNH2 3.1 block -88.8
C=C(C)Cn1c(SCC(=O)Nc2cccc(Cl)c2)nc2sc3c(c2c1=O)CCCC3	none (no result: KCNH2 3.1 block, GLP1R ag, hERG WT inh)
CC(=O)c1ccc(Nc2cc(C)nc3c(C)cc(C)cc23)cc1	GLP-1R inv ag 8.9µM, HEK293 tox inconclusive
COc1ccc2c(c1)CCc1c(C(=O)Nc3c(C)nn(Cc4ccc(Cl)cc4)c3C)noc1-2	GLP-1R inv ag inconclusive (no result: KCNH2 3.1 block, GLP1R ag, hERG WT inh)
CCOc1ccc(CNC(=O)C2CCN(S(=O)(=O)c3ccc4c(ccn4C)c3)CC2)cc1	none (no result: KCNH2 3.1 block, GLP1R ag, hERG WT inh)

Screening data from PubChem.
